Experimental data taken from the supplement of paper PMC11001985.
Unmarked numbers belong to inactive results.

What follows are targets tested with C#CCNC(=O)CCSSCCC(=O)NCCc1ccc(C=O)c(C=O)c1 (assay: lysine labeling ratio R10:1 (500 µM / 50 µM probe), SILAC-ABPP in living cells; higher = lower intrinsic lysine reactivity toward the probe, active = 2 or less). Settings: HeLa; probe concentrations 500 vs 50 µM.
Procedure, shortened: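 An alkyne-tagged lysine probe with a disulfide linker labelled living HeLa cells in PBS at room temperature at either 50 µM or 500 µM, using SILAC light and heavy cells in forward and reverse label swaps. Lysates were mixed, clicked to biotin-azide, trypsin-digested, enriched on neutravidin, DTT-released, alkylated and measured by LC-MS/MS on a TIMS-TOF Pro. Each lysine's R is the filtered median high-probe/low-probe MS1 peptide ratio, combined as the median over forward and reverse replicates, with 20 as the upper limit.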

Sequence of UniProt Q13561 (Q13561 whole entry): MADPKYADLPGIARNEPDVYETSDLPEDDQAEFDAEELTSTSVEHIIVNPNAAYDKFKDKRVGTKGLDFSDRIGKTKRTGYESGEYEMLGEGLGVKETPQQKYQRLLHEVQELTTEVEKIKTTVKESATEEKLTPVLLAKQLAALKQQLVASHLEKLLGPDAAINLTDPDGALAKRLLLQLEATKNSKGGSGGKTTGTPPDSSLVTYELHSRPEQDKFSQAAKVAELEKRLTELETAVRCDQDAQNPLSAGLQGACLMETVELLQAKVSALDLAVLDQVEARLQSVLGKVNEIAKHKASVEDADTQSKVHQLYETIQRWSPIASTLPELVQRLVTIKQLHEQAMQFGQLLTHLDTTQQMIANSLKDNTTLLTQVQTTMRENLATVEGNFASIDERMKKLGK
Sequence of UniProt P17301 (P17301 whole entry): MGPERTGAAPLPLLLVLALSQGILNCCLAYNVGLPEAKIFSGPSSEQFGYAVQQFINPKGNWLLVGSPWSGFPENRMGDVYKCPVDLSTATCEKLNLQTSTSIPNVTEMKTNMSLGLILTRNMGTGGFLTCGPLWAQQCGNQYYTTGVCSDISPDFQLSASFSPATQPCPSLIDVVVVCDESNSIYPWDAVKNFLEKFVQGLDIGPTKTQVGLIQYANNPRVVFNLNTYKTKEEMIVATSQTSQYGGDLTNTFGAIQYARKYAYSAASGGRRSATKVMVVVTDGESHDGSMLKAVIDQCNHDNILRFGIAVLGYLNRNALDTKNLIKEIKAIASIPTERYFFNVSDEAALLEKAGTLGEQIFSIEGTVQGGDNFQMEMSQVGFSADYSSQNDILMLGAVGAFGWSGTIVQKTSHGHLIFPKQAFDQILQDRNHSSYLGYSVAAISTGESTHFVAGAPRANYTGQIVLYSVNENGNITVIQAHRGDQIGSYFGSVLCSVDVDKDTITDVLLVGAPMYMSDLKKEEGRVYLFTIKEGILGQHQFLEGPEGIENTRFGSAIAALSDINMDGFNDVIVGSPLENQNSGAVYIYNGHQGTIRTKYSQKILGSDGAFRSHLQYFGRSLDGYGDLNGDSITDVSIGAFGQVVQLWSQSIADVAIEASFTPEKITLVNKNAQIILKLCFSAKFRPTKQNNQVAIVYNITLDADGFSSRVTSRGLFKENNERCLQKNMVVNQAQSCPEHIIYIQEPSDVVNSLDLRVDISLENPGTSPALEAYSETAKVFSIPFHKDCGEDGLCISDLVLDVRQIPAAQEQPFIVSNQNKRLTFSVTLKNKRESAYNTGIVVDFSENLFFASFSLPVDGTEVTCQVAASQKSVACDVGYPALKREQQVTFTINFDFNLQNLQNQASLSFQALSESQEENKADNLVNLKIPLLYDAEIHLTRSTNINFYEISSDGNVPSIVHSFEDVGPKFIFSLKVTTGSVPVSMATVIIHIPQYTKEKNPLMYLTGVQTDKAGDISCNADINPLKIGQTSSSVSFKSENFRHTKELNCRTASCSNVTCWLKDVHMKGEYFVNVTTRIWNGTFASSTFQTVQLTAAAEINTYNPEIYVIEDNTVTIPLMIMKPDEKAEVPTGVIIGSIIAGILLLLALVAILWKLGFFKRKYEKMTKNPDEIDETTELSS
Sequence of UniProt Q15366 (Q15366 whole entry): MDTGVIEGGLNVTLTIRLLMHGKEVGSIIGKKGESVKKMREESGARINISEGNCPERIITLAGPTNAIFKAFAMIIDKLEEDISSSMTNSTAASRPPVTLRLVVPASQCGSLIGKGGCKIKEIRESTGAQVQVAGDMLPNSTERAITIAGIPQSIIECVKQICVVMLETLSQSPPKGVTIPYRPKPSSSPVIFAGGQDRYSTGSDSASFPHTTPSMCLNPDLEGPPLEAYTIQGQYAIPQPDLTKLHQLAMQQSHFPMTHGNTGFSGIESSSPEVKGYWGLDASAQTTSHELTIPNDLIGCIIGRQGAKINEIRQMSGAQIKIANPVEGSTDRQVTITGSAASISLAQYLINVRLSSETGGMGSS
Sequence of UniProt P29317 (P29317 whole entry): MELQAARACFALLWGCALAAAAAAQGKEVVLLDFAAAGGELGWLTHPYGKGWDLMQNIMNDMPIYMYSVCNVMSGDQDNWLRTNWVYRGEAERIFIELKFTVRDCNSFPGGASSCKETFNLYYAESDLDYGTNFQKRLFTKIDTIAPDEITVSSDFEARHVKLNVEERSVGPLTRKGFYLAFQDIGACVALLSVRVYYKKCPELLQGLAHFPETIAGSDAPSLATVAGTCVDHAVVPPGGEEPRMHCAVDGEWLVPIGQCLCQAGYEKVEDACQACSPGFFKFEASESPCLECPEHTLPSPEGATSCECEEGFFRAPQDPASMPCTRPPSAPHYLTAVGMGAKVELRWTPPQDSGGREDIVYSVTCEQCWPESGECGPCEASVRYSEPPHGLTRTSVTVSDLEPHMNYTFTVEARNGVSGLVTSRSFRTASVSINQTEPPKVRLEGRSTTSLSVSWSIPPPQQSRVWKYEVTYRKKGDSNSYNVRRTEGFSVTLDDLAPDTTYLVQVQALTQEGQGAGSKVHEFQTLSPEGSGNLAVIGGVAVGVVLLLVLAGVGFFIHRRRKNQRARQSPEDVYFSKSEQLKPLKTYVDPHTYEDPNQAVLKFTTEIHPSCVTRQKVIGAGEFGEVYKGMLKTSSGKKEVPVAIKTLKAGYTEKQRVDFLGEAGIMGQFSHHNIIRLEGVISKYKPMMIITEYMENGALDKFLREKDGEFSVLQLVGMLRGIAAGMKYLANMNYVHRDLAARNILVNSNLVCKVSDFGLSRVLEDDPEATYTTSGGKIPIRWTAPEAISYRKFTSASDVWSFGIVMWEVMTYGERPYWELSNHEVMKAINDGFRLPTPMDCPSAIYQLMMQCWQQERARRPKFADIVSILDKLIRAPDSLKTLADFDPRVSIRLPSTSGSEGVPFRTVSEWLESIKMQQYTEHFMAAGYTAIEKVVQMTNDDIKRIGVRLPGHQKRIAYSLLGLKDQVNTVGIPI
Sequence of UniProt Q9UJS0 (Q9UJS0 whole entry): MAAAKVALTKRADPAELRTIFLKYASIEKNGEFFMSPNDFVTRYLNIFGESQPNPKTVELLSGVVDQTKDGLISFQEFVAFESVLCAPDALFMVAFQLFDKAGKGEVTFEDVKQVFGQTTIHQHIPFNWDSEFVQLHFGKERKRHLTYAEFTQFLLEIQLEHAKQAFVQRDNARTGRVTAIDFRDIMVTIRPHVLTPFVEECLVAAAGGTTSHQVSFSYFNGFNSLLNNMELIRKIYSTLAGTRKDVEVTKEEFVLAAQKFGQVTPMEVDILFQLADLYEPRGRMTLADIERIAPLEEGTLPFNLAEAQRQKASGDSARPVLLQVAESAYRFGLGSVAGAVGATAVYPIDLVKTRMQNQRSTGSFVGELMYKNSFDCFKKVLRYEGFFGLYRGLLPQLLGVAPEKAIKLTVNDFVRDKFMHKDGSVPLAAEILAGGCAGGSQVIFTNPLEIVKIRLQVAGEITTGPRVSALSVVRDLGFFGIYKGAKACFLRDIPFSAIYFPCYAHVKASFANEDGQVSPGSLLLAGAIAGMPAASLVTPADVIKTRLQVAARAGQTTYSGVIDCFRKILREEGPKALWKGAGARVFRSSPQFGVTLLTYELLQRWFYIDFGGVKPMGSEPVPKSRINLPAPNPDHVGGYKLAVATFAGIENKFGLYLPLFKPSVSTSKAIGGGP
Sequence of UniProt P55145 (P55145 whole entry): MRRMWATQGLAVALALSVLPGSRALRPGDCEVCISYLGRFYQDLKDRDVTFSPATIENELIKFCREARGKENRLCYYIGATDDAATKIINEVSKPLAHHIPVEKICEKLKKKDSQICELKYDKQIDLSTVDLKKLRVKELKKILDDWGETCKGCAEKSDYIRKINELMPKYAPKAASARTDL
Sequence of UniProt P40189 (P40189 whole entry): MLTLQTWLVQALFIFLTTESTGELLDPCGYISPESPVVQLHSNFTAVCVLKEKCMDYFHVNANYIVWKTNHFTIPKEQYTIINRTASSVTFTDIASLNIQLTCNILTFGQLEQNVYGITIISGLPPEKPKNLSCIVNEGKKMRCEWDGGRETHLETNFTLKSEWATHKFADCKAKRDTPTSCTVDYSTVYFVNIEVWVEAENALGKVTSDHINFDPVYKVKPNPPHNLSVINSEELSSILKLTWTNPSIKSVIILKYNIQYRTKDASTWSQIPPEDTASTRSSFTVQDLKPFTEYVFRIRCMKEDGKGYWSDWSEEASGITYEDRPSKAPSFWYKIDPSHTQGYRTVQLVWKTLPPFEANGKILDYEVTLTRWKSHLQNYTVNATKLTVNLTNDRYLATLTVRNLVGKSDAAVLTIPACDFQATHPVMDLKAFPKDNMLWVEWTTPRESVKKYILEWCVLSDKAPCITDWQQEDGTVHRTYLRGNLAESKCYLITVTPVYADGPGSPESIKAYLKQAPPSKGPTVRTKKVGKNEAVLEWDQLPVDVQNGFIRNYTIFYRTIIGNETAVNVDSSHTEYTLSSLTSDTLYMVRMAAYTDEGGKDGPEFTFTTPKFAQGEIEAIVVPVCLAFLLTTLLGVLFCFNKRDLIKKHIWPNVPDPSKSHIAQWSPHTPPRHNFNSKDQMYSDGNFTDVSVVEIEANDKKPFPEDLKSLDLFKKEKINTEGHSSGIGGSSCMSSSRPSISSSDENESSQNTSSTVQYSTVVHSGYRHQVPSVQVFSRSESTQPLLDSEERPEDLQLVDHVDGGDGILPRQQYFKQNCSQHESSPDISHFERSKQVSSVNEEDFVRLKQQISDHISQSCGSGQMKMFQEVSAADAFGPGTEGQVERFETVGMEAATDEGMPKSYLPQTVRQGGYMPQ
Sequence of UniProt Q04837 (Q04837 whole entry): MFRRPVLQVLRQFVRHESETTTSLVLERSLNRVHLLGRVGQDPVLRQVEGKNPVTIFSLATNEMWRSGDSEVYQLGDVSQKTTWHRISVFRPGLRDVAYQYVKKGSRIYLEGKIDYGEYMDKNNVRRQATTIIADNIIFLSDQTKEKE

Target | lysine labeling ratio R10:1
CCT5 (lysine site: K392) (UniProt P48643) | 2.73
UniProt P25705 (lysine site: K167) | 2.05
STOML2 (lysine site: K187) (UniProt Q9UJZ1) | 1.1 (active)
SSBP1 (lysine site: K81) (UniProt Q04837) | 4.93
IL6ST (lysine site: K335) (UniProt P40189) | 0.692 (active)
DCTN2 (lysine site: K65) (UniProt Q13561) | 1.14 (active)
CCT8 (lysine site: K37) (UniProt P50990) | 1.6 (active)
PPL (lysine site: K1151) (UniProt O60437) | 3.53
PCBP2 (lysine site: K322) (UniProt Q15366) | 4.37
UniProt P55145 (lysine site: K45) | 4
GPI (lysine site: K366) (UniProt P06744) | 2.81
UniProt Q5XKE5 (lysine site: K350) | 4.43
FLNA (lysine site: K1375) (UniProt P21333) | 2.93
ITGA2 (lysine site: K1038) (UniProt P17301) | 2.81
EPHA2 (lysine site: K475) (UniProt P29317) | 2.38
LRPAP1 (lysine site: K182) (UniProt P30533) | 0.73 (active)
PRDX6 (lysine site: K56) (UniProt P30041) | 3.23
SLC25A13 (lysine site: K408) (UniProt Q9UJS0) | 2.67
ENO1 (lysine site: K256) (UniProt P06733) | 1.87 (active)
PNN (lysine site: K202) (UniProt Q9H307) | 3
UniProt P62913 (lysine site: K154) | 2.92
ITGB1 (lysine site: K575) (UniProt P05556) | 3.24
COPA (lysine site: K480) (UniProt P53621) | 4.64
